# Measurements reported in PubChem BioAssay AID1159580 (chemical genetic matrix, 2015).
# Values joined by “and” are separate entries in the source; they are usually repeats but may differ in a detail not shown here. Identical values can stand only once. The campaign covered roughly 5,500 compounds. About 2,000 (36%) were called active. Inconclusive results (about 18%) are left out. The list shows a part of the results. Values without a mark were called inactive. No stated cut-off is given here; in the data, active means normalized growth mostly below about 0.91 (no sharp cut-off); inconclusive means no clear call, values can overlap the other calls; inactive means mostly above about 0.92.
# Experiment: chemical genetic growth profiling, strain panel (AID 1159580);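 further: tested at 20 µM; growth read once vehicle control cultures reached saturation at 30 °C; 1 = growth at the plate median or of vehicle wells; lower values mean less growth of the strain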
# Details: S. cerevisiae deletion strains, growth OD
smiles,measurement,setting,value
COc1ccc2cc([C@H](C)C(=O)O)ccc2c1,normalized growth,"locus YAL013W, strain DEP1, hits give low values",1
same,normalized growth,"locus YAL021C, strain ccr4, hits give low values",0.943
same,normalized growth,"locus YAL026C, strain drs2, hits give low values",0.961
same,normalized growth,"locus YAL030W, strain snc1, hits give low values",0.981
same,normalized growth,"locus YAL040C, strain CLN3, hits give low values",1.07
same,normalized growth,"locus YBL061C, strain skt5, hits give low values",0.984
same,normalized growth,"locus YBR009C, strain hhf1, hits give low values",0.98
same,normalized growth,"locus YBR021W, strain FUR4, hits give low values",0.958
same,normalized growth,"locus YBR023C, strain chs3, hits give low values",0.987
same,normalized growth,"locus YBR171W, strain sec66, hits give low values",0.963
same,normalized growth,"locus YBR229C, strain ROT2, hits give low values",1
same,normalized growth,"locus YBR231C, strain swc5, hits give low values",0.996
same,normalized growth,"locus YBR279W, strain paf1, hits give low values",0.967
same,normalized growth,"locus YCL011C, strain gbp2, hits give low values",0.98
same,normalized growth,"locus YCL016C, strain dcc1, hits give low values",0.993
same,normalized growth,"locus YCL029C, strain bik1, hits give low values",0.999
same,normalized growth,"locus YCL061C, strain MRC1 (second series), hits give low values",0.994
same,normalized growth,"locus YCL061C, strain MRC1, hits give low values",0.974
same,normalized growth,"locus YCL069W, strain vba3, hits give low values",0.968
same,normalized growth,"locus YCR088W, strain abp1, hits give low values",0.972
same,normalized growth,"locus YDL005C, strain med2, hits give low values",0.96
same,normalized growth,"locus YDL035C, strain GPR1, hits give low values",0.984
same,normalized growth,"locus YDL040C, strain nat1, hits give low values",0.973
same,normalized growth,"locus YDL074C, strain BRE1, hits give low values",0.989
same,normalized growth,"locus YDL101C, strain DUN1, hits give low values",1.02
same,normalized growth,"locus YDL134C, strain PPH21, hits give low values",1
same,normalized growth,"locus YDL185W, strain tfp1, hits give low values",0.957
same,normalized growth,"locus YDL192W, strain arf1, hits give low values",0.985
same,normalized growth,"locus YDR001C, strain nth1, hits give low values",0.98
same,normalized growth,"locus YDR069C, strain doa4, hits give low values",0.963
same,normalized growth,"locus YDR101C, strain arx1, hits give low values",1.01
same,normalized growth,"locus YDR137W, strain rgp1, hits give low values",0.932
same,normalized growth,"locus YDR150W, strain NUM1, hits give low values",1.01
same,normalized growth,"locus YDR159W, strain sac3, hits give low values",0.926
same,normalized growth,"locus YDR162C, strain NBP2, hits give low values",0.99
same,normalized growth,"locus YDR195W, strain ref2",0.932
same,normalized growth,"locus YDR297W, strain sur2, hits give low values",0.978
same,normalized growth,"locus YDR318W, strain mcm21, hits give low values",0.996
same,normalized growth,"locus YDR334W, strain swr1, hits give low values",0.961
same,normalized growth,"locus YDR335W, strain msn5, hits give low values",0.988
same,normalized growth,"locus YDR363W, strain ESC2, hits give low values",0.979
same,normalized growth,"locus YDR388W, hits give low values",0.998
same,normalized growth,"locus YDR392W, strain spt3, hits give low values",0.842
same,normalized growth,"locus YDR502C, strain sam2, hits give low values",0.964
same,normalized growth,"locus YEL003W, strain gim4, hits give low values",0.951
same,normalized growth,"locus YEL037C, strain rad23, hits give low values",0.958
same,normalized growth,"locus YEL061C, strain CIN8 (second series), hits give low values",0.964
same,normalized growth,"locus YEL061C, strain CIN8, hits give low values",1
same,normalized growth,"locus YER002W, strain NOP16, hits give low values",0.969
same,normalized growth,"locus YER015W, strain faa2, hits give low values",0.978
same,normalized growth,"locus YER016W, strain bim1, hits give low values",0.976
same,normalized growth,"locus YER110C, hits give low values",0.992
same,normalized growth,"locus YER111C, strain swi4, hits give low values",0.966
same,normalized growth,"locus YER155C, strain BEM2 (second series), hits give low values",0.964
same,normalized growth,"locus YER155C, strain BEM2, hits give low values",0.975
same,normalized growth,"locus YER167W, strain BCK2, hits give low values",0.986
same,normalized growth,"locus YFR010W, strain ubp6, hits give low values",0.959
same,normalized growth,"locus YGL078C, strain dbp3, hits give low values",0.957
same,normalized growth,"locus YGL086W, strain mad1, hits give low values",0.98
same,normalized growth,"locus YGL167C, strain pmr1, hits give low values",0.977
same,normalized growth,"locus YGL173C, strain kem1, hits give low values",0.97
same,normalized growth,"locus YGL227W, strain vid30, hits give low values",0.98
same,normalized growth,"locus YGL240W, strain doc1, hits give low values",0.962
same,normalized growth,"locus YGL248W, strain PDE1, hits give low values",1
same,normalized growth,"locus YGL253W, strain hxk2, hits give low values",0.985
same,normalized growth,"locus YGR078C, strain PAC10, hits give low values",1
same,normalized growth,"locus YGR135W, strain pre9, hits give low values",0.984
same,normalized growth,"locus YGR229C, strain SMI1, hits give low values",0.999
same,normalized growth,"locus YGR252W, strain gcn5, hits give low values",0.933
same,normalized growth,"locus YHR013C, strain ard1, hits give low values",0.928
same,normalized growth,"locus YHR027C, strain rpn1, hits give low values",0.971
same,normalized growth,"locus YHR030C, strain SLT2, hits give low values",1.01 and 0.896
same,normalized growth,"locus YHR079C, strain IRE1 (second series), hits give low values",1
same,normalized growth,"locus YHR079C, strain IRE1, hits give low values",0.881
same,normalized growth,"locus YHR094C, strain hxt1, hits give low values",0.986
same,normalized growth,"locus YHR129C, strain ARP1, hits give low values",1.01
same,normalized growth,"locus YHR142W, strain chs7, hits give low values",0.965
same,normalized growth,"locus YHR200W, strain rpn10, hits give low values",0.982
same,normalized growth,"locus YIL066C, strain RNR3, hits give low values",1.01
same,normalized growth,"locus YIL073C, strain SPO22, hits give low values",1.03
same,normalized growth,"locus YIL125W, strain kgd1, hits give low values",0.93 (active)
same,normalized growth,"locus YIR030C, strain dcg1, hits give low values",0.995
same,normalized growth,"locus YJL092W, strain hpr5, hits give low values",0.959
same,normalized growth,"locus YJL095W, strain BCK1 (second series), hits give low values",0.987
same,normalized growth,"locus YJL095W, strain BCK1, hits give low values",1.04 and 0.918
same,normalized growth,"locus YJL115W, strain asf1, hits give low values",0.96
same,normalized growth,"locus YJL129C, strain trk1, hits give low values",0.9
same,normalized growth,"locus YJL134W, strain LCB3, hits give low values",1
same,normalized growth,"locus YJL154C, strain vps35, hits give low values",0.976
same,normalized growth,"locus YJL164C, strain tpk1, hits give low values",0.967
same,normalized growth,"locus YJL166W, strain qcr8, hits give low values",0.97
same,normalized growth,"locus YJL168C, strain set2, hits give low values",0.991
same,normalized growth,"locus YJL187C, strain SWE1 (second series), hits give low values",1.02
same,normalized growth,"locus YJL187C, strain SWE1, hits give low values",0.972
same,normalized growth,"locus YJR043C, strain POL32, hits give low values",0.981
same,normalized growth,"locus YJR066W, strain TOR1, hits give low values",0.845
